B2AR arrestin – qHTS assay of beta-arrestin-biased ligands of beta2-adrenergic receptor; beta-arrestin recruitment to beta2AR, cell-based reporter; Potency, µM (top dose mostly 46.1 µM), for the others: at the top dose activation, usual class: activators; actives 0.02% (n = 330,000);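 note: potency is the fitted concentration of half-maximal effect; 0% = DMSO controls and full agonism = EC100 isoproterenol or metaproterenol; nearly all actives have a fitted effect of over 65% in size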
RGS4 inhibitor – Inhibitors of Regulator of G Protein Signaling (RGS) 4: qHTS; Regulator of G-protein signaling 4 (Homo sapiens), P49798; Transcreener GDP fluorescence polarization, RGS4-accelerated GTP hydrolysis; Potency, µM (doses to about 114 µM), without a hit: at the top dose activity change, negative = inhibition, hits mostly inhibitors; actives 0.039% (n = 390,000); AID 504845, 2011; note: potency is the fitted concentration of half-maximal effect; % is set by controls: 0 for no effect and ±100 for the full control effect; nearly all actives have a fitted effect of over 75% in size
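MLSMR compounds (23 nl, pin-transferred) preincubated 10 min at room temperature with a 500nM (2x) first reagent, then RGS4 at 900nM (2x) plus Transcreener GDP mix added; fluorescence polarization (620/688 nm) read before and after 90 min at 30 °C.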
BRCA1 expr up – qHTS Assay to Identify Small Molecule Activators of BRCA1 Expression | Potency, µM (titrated, usually from 46.1 µM), for the others: top-dose activation, actives largely listed as activators | MCF7-BRCA1-FFLuc reporter, luminescence, 48 h; response scale: scaled: vehicle 0%, 10 µM genistein 100% | AID 624202, 2012 | actives 1.1% (n = 380,000); note: potency is the fitted concentration of half-maximal effect; nearly all actives have a fitted effect of over 80% in size
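Using MCF7 cells harboring a BRCA1 firefly luciferase reporter, plated 2 h before compound pinning, the screen measured luminescence after 48 h incubation. Responses were normalized to DMSO and 10 microM genistein, then fitted for concentration-effect.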
D3 antag – qHTS of D3 Dopamine Receptor Antagonist: qHTS; D(3) dopamine receptor (Homo sapiens), P35462; D3R cells, DiscoveRx beta-arrestin luminescence, antagonist mode; hits give low values; max response, negative = inhibition, %; actives 2.5% (n = 360,000); in the data active = max response below about -50%; inconclusive = no clear call, values can overlap the other calls; note: % is set by controls: 0 for no effect and ±100 for the full control effect
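Cells plated overnight at 1500 cells/well, then exposed to library compounds with dopamine controls for 90 minutes at 37 degrees C. DiscoveRx reagent added for 30–60 minutes at room temperature; luminescence read, quantitative HTS format.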
PTHR1 agonist – qHTS for PTHR1 Agonists: Primary Screen. Parathyroid hormone/parathyroid hormone-related peptide receptor (Homo sapiens), Q03431. Potency, µM (series often up to 115 µM), for the others: top-dose activation, most hits filed as activators. actives 0.075% (n = 410,000). HEK293 GP2 PTHR1 cells, GloSensor cAMP luminescence, 1 h; note: potency is the fitted concentration of half-maximal effect; nearly all actives have a fitted effect of over 55% in size
Target sequence (Q03431 whole entry, looked up): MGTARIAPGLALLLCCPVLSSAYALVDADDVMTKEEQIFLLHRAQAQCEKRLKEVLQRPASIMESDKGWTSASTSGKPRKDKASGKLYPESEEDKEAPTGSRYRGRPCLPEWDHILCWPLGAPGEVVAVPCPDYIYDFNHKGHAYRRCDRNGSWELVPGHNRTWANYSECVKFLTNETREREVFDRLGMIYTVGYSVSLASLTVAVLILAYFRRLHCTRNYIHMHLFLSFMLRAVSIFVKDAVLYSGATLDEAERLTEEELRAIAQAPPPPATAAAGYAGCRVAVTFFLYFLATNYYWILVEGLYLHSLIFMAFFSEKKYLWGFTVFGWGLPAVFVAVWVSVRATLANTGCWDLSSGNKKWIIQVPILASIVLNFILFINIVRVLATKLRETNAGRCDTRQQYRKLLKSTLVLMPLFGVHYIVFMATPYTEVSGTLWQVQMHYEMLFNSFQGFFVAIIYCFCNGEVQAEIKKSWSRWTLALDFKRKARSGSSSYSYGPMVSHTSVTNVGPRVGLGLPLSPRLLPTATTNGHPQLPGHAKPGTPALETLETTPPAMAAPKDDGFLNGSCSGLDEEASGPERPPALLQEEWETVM
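HEK-293-derived GP2 cells expressing PTHR1 and a GloSensor cAMP reporter, 3,000/well, plated overnight, given luciferin plus IBMX (each 0.5 mM as added) for 1 h at 37 °C, then compound for 1 h at 37 °C. Luminescence was read after 15 min at room temperature.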
D3 ag – qHTS of D3 Dopamine Receptor Agonist: qHTS; AID 652048, 2013; D3R DiscoveRx beta-arrestin cells, luminescence, 90 min; max activation, %; actives 0.58% (n = 410,000); D(3) dopamine receptor (Homo sapiens), P35462; in the data active = max activation above about 30%; note: 0% is about no effect
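Agonist mode: compounds and dopamine controls were applied to plated cells for 90 min at 37 degrees C after an overnight attachment at 1500 cells/well. Luminescent read-out followed 30 - 60 minutes at room temperature with DiscoveRx detection reagent.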
* marks the source's active call; other numbers are inactive results; i = inactive; ? = inconclusive; nt = not tested or not shown; [ ] = another dose, or the depositor's remark. A selection: hits, their analogues and other compounds. The true share with any hit is near 3.7%. Unless noted, calls come from the whole dose curve; as a rule, active = well fitted curve in the direction sought with a large enough effect; inconclusive = small, poorly fitted or top-dose-only effect, or another doubt; inactive = no such curve, though single readings can be large; an effect the other way counts as inactive or inconclusive.

SMILES	B2AR arrestin	RGS4 inhibitor	BRCA1 expr up	D3 antag	PTHR1 agonist	D3 ag
O=C(NCCCn1ccnc1)c1[nH]c(C(F)(F)F)nc1-c1ccccc1	nt	nt	7%	-2	-36%	6
Cc1nc(-n2nc(C)c(Cc3ccc4c(c3)OCO4)c2C)sc1C(=O)Nc1cccc(Cl)c1	nt	-3%	nt	nt	i	-2
COc1ccc(NC(=O)c2cc(-c3cc(F)ccc3OC(C)C)n[nH]2)c(OC)c1	nt	nt	-35%	43	i	1
O=C(Nc1ccc(O)c2c(=O)cc(-c3ccccc3Cl)oc12)c1cc(Cl)cc(Cl)c1	nt	-7%	nt	nt	nt	nt
Cc1ccccc1C(=O)NNC1=NCCC1	0%	13%	8%	-12	-8%[57.5 µM]	0
CCOc1ccc(-c2nc(C#N)c(NC3CC3)o2)cc1	0%	0%	10µM*	-6	i	1
COc1ccc(C(=O)CSc2nccn2C)cc1	0%	-36%	8.9µM*	-2	4%	-12
COc1ccc(-n2c(-c3cccc(C)c3[N+](=O)[O-])n[nH]c2=S)cc1	0%	-3%[56.9 µM]	19%	-57*	i	-12
O=C(Nc1ccc(N2CCCC2)c(Cl)c1)c1ccc(Br)o1	-1%	-4%	4µM*	-15	i	-9
Cc1cc(O)ccc1-c1cc(C(=O)NCc2ccc(F)cc2)[nH]n1	nt	nt	11%	?	i	-17
Cc1csc(SCC(=O)Nc2ccccc2)n1	0%	22%	-1%	-20	-13%	-7
COc1ccc(OC)c(NC2=NC3(CCCCC3)N=C(N)N2)c1	0%	-4%	-81%	-55*	i	0
O=C1OC(c2ccccc2)/C(=C(/O)c2ccc(Cl)cc2)C1=O (stereo unspecified)	0%	-7%	-12%	-62*	-32%[57.5 µM]	-5
CC(=O)Oc1ccc2ccccc2c1C(NC(=O)C(C)C)c1cccc([N+](=O)[O-])c1 (stereo unspecified)	1%	-6%	-45%	-20	-22%[57.5 µM]	-2
COCc1cc(C)nc(N2CCNCC2)c1C#N	0%	16%	-2%	-56*	i	-7
Cc1ccc(/C=N/NC(=O)c2ccncc2)o1	-1%	-15%	-18%	91	i	2
Cc1ccc(N=Nc2c(C)[nH]n(C(N)=S)c2=O)cc1C	-1%	-23%	49%	-12	-77%	4
O=[N+]([O-])c1ccc(N2CCN(CC3CCCCC3)CC2)cc1	0%	2%	-20%	-58*	-27%	-5
O=C(O)C(Cc1ccccc1)N1C(=O)C=CC1=O (stereo unspecified)	nt	nt	-18%	16	-7%	3
O=C(Nc1ccc(C(F)(F)F)cc1)C1(c2cccs2)CCOCC1	nt	-41%	nt	nt	-11%	-6
O=C(CNCc1ccc(Cl)cc1)Nc1ccc(C(=O)N2CCCCC2)cc1	0%	-11%	-1%	-2	-13%	-11
CNC(=O)NC(=O)C(C)OC(=O)c1c2c(nc3ccccc13)/C(=C/c1cccs1)CC2 (stereo unspecified)	0%	5%	?	2	-52%	37*
O=C1c2ccccc2C(c2nnnn2-c2ccc3c(c2)OCCO3)N1CCc1ccccc1F (stereo unspecified)	nt	nt	-32%	18	-24%	1
COc1ccccc1/C=C/C(=O)NC(=S)Nc1ccccn1	0%	-5%	-19%	-5	-6%	-6
O=C(NCC(=O)N1CCCCC1)c1sc2ccccc2c1Cl	0%	-13%	4.5µM*	15	-22%	-7
SMILES	B2AR arrestin	RGS4 inhibitor	BRCA1 expr up	D3 antag	PTHR1 agonist	D3 ag
COCC(C)NC(=O)NC(=O)c1ccc(Cl)cc1 (stereo unspecified)	0%	18%	26%	-104*	i	-5
O=C(OCn1ncc(Br)c(Br)c1=O)c1ccc(F)cc1	0%	?	-92%	-83*	-4%	-13
N/C(=N\OC(=O)c1ccccc1)c1cccnc1	0%	20%	11µM*	-1	-18%	0
O=C(CN(C(=O)CCC(=O)Nc1ccccn1)c1ccc(F)cc1)NCc1ccc(F)cc1	-1%	-22%	3%	-94*	-52%	-4
CCN1CCN(C(=O)c2ccc(CSc3ccc(C)cc3)cc2)CC1	0%	16%	4%	-53*	-52%	-30
Cc1nn(-c2ccc(Cl)cc2)c(=O)c2ccccc12	0%	2%[56.9 µM]	54%	-5	-15%	-4
O=Cc1ccc(F)c([B-](F)(F)F)c1	nt	40%	-5%	-17	i	-5
CCOc1ccc(NC(=O)CN(C)C(=O)CN2C(=O)c3ccc([N+](=O)[O-])cc3C2=O)cc1OCC	-1%	-4%	-27%	-2	i	2
COc1cccc(N2CCN(c3ccc4nnc(CCC(=O)Nc5ccccc5OC)n4n3)CC2)c1	0%	-13%	2%	-3	i	-2
O=C(Nc1ccc(Cl)c(Cl)c1)Nc1ccccc1O	0%	21%	2.8µM*	18	i	3
Nc1nonc1-c1noc(N2CCCCC2)n1	0%	48%	10µM*	-12	-5%	0
O=C1CCN(Cc2ccccc2)CCN1[C@H](CO)c1ccccc1	0%	20%	1%	-51*	-3%	-9

Screening results (PubChem BioAssay)
